About 79,000 compounds went through this panel and 15% of them were active in at least one assay; those are over-represented in the sample as a whole. Rule as the data show it: active = growth inhibition above about 70%; inactive = the rest.
Tests used:
[1] = NCI Yeast Anticancer Drug Screen. Data for the rad50 strain (AID 155);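 also: 0% = growth of vehicle-only cultures of the same strain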; conditions: S. cerevisiae rad50 strain growth inhibition; at 50.0 µM; hits give high values
Method in brief: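 Growth of the mutant yeast was measured after compound exposure and referenced to vehicle-treated cultures.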

[2] = NCI Yeast Anticancer Drug Screen. Data for the mec2-1 strain (AID 157); conditions: S. cerevisiae mec2-1 strain, at 50.0 µM, hits give high values
Method in brief: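 Mutant yeast (mec2-1) grown with compound; growth inhibition relative to vehicle control reported.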

[3] = NCI Yeast Anticancer Drug Screen. Data for the sgs1 mgt1 strain (AID 161);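 also: 0% = growth of cultures given vehicle only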; conditions: S. cerevisiae sgs1 mgt1 strain, at 50.0 µM, hits give high values
Method in brief: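 Compounds are added to genetically altered yeast, and growth is compared with cultures given vehicle alone to give percent inhibition.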

[4] = NCI Yeast Anticancer Drug Screen. Data for the cln2 rad14 strain (AID 165);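 also: 0% = growth equal to vehicle treated cultures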; conditions: S. cerevisiae cln2 rad14 strain, at 50.0 µM, hits give high values
Method in brief: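 Readout is yeast growth inhibition versus vehicle-treated controls, using a strain with cln2 and rad14 alterations exposed to compound.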

[5] = NCI Yeast Anticancer Drug Screen. Data for the bub3 strain (AID 167); conditions: S. cerevisiae bub3 mutant strain, at 50.0 µM, hits give high values
Method in brief: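 Whole-cell yeast assay. The mutant strain was incubated with compounds, and growth inhibition was determined by comparison with vehicle-treated cells.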

[6] = NCI Yeast Anticancer Drug Screen. Data for the mlh1 rad18 strain (AID 175); conditions: S. cerevisiae mlh1 rad18 strain growth inhibition; at 50.0 µM; hits give high values
Method in brief: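 Genetically defined yeast (DNA repair-deficient) exposed to compounds; growth inhibition determined relative to vehicle.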

Measured: growth inhibition

CCc1nnc2sc(=S)[nH]n12
inactive: [1] -7.65% | [2] -14.6% | [3] -15.8% | [4] -7.4% | [5] 2.45% | [6] -12.9%

C/C(O)=C(/C=N/C(N)=S)C(N)=O
inactive: [1] -3.05% | [2] 14.2% | [3] 7.1% | [4] 22% | [5] 10.2% | [6] 15.5%

CCOC(=O)c1cn(C2OC(COC(=O)c3ccccc3)C(OC(=O)c3ccccc3)C2OC(=O)c2ccccc2)c(=O)nc1N (configuration not stated)
inactive: [1] -1.05% | [2] -12.2% | [3] 18% | [4] -32% | [5] 7.45% | [6] -7.15%

COc1ccc(NC(=O)CSc2nnc(Cc3ccccc3)o2)cc1
inactive: [1] -49.5% | [2] -37.4% | [3] -43.6% | [4] -21.1% | [5] -54% | [6] -57.6%

Nc1ccc(S(=O)(=O)n2c(=O)oc3cc(Cl)ccc32)cc1
inactive: [1] 0.75% | [2] 5.75% | [3] 8.9% | [4] -6.7% | [5] 14.1% | [6] 19.8%

O=C1CCCc2cc3c(cc21)CC1(Cc2ccccc2C1)C3
inactive: [1] -12.2% | [2] -27.8% | [3] 9.4% | [4] -6.4% | [5] 36.9% | [6] -14.7%

CCN(CC)CCCC(C)n1c(SC)nc2cc(Cl)ccc21 (configuration not stated)
inactive: [1] -11.5% | [2] -32.9% | [3] 9% | [4] -32.6% | [5] 7.2% | [6] -7.7%

CC(Cl)(CO)CCl (configuration not stated)
inactive: [1] 5.45% | [2] 9.5% | [3] -2.65% | [4] 4.05% | [5] -6.4% | [6] 2.05%

CC(C)(C)C(=O)Oc1ccc[nH]c1=O
inactive: [1] 23.4% | [2] -13.9% | [3] 2.35% | [4] -27.6% | [5] -13.7% | [6] -2.1%

COc1cc2c(cc1OC)C(Cc1ccccc1CCCl)=NCC2
inactive: [1] 15.1% | [2] 8.65% | [3] -31.8% | [4] -1.8% | [5] -24.7% | [6] 2.45%

CCC(O)(c1ccc(OC)cc1)C(O)(CC)c1ccc(OC)cc1 (configuration not stated)
inactive: [1] 9.2% | [2] 2.05% | [3] 16.4% | [4] 7.8% | [5] 5.85% | [6] 4.9%

CN(C)c1ccc(C=Nc2cc(Cl)ccc2O)cc1
inactive: [1] 38.9% | [2] 23.2% | [3] 37.4% | [4] -2.9% | [5] 66% | [6] 52.9%

O=C(C[n+]1cccc(Br)c1)c1ccc(F)cc1
inactive: [1] 16.1% | [2] 19.9% | [3] 9.6% | [4] 21.4% | [5] 3.35% | [6] 10.2%

CCOCC(OCC)OCC
inactive: [1] -4.1% | [2] 0.45% | [3] -2.55% | [4] 22.9% | [5] -5.45% | [6] 6.7%

CC(C)/C(Cl)=N\OC(NC(=O)P(=O)(c1ccccc1)c1ccccc1)(C(F)(F)F)C(F)(F)F
inactive: [1] 58.5% | [2] 52.2% | [3] 50.8% | [4] 65.5% | [5] 52.4% | [6] 60.9%

C[n+]1ccc(/C=C/c2ccc(O)c(O)c2)c2ccccc21
inactive: [1] 49.8% | [2] 33.5% | [3] 41.2% | [4] 20.5% | [5] 3.5% | [6] 43%

N#CC1CCCC[N-]1.[NH-]CC[N-]CC[NH-].[Pt+4] (configuration not stated)
inactive: [1] 57.9% | [2] 17.2% | [3] 53.6% | [4] -10.1% | [5] 4.05% | [6] 43%

OC(C1CCCCCCCCCC1)C(O)C1CCCCCCCCCC1 (configuration not stated)
inactive: [1] -35.5% | [2] -38.6% | [3] 2.8% | [4] 15.3% | [5] -38% | [6] -8.85%

O=C(CCc1cccs1)OC1CCCCC1
inactive: [1] 9% | [2] 7.05% | [3] 4.4% | [4] 13.6% | [5] 9.35% | [6] 20.9%

CCOC(=O)c1ccc(Nc2nc3cc(C(F)(F)F)ccc3nc2C(=O)OCC)cc1
inactive: [1] -31.2% | [2] -10.9% | [3] -31.9% | [4] -19.4% | [5] -11.7% | [6] -19.6%

Oc1cc(O)c(Cl)cc1Cl
inactive: [1] 15.4% | [2] -4.25% | [3] -22.8% | [4] -2.95% | [5] -12.3% | [6] 23.3%

CN=NNc1ccccc1
inactive: [1] -1.4% | [2] 6.75% | [3] -6.45% | [4] -29.2% | [5] 14.8% | [6] -6.4%

c1ccc2c(c1)C(=C1c3ccccc3-c3ccccc31)c1ccccc1-2
inactive: [1] -6.4% | [2] -18.1% | [3] -0.3% | [4] -34.8% | [5] 6.85% | [6] -2.1%

CN(C)c1ccc(C=O)cc1[N+](=O)[O-]
inactive: [1] 2.75% | [2] 6.25% | [3] -10.8% | [4] -31.8% | [5] -6.9% | [6] -5.9%

CC(=O)OCC1OC(n2c(=O)n(-c3ccccc3)c(=O)c3ccccc32)C(OC(C)=O)C(OC(C)=O)C1OC(C)=O (configuration not stated)
inactive: [1] -12.8% | [2] 11.3% | [3] -7.9% | [4] 19.1% | [5] -6.85% | [6] 4.65%

O=C(Nc1ccccc1)Sc1ccc(Cl)cc1
inactive: [1] -12.2% | [2] -13.2% | [3] -22.5% | [4] -20.1% | [5] 3.15% | [6] 2.85%

CC(C)CC(CC(C)C)=NNC(N)=O
inactive: [1] 17.3% | [2] 23% | [3] 9.05% | [4] 18.9% | [5] 7% | [6] 24.4%

O=NN(CCCl)C(=O)N(C1CCCCC1)C1CCCCC1
inactive: [1] 8.5% | [2] -3.95% | [3] 12.1% | [4] 3.35% | [5] 5% | [6] 27.7%

COc1cccc(N2C(=O)CC(=P(c3ccccc3)(c3ccccc3)c3ccccc3)C2=O)c1
inactive: [1] 40% | [2] 20.6% | [3] 23.9% | [4] -21.7% | [5] -7.9% | [6] 13.4%

c1ccc2cc(SSc3ccc4ccccc4c3)ccc2c1
inactive: [1] -30.1% | [2] -23.8% | [3] -15.9% | [4] 0.1% | [5] -17.2% | [6] -4.85%

CSc1n[n+]2c(s1)SCCC2
inactive: [1] -19.8% | [2] -27.2% | [3] 0.05% | [4] 5.45% | [5] -8.7% | [6] 0.05%

CC(=O)NCc1cc(C)c(CBr)cc1CBr
inactive: [1] -1.95% | [2] -10.8% | [3] -3.6% | [4] 7.2% | [5] 7.1% | [6] 10.1%

O=c1[nH]c2cc([N+](=O)[O-])ccc2nc1/C=C(\O)c1ccccc1
inactive: [1] -21.2% | [2] -18.4% | [3] -14.3% | [4] -3.7% | [5] -1.8% | [6] 3.3%

NC(C(=O)O)C(SCc1ccccc1)c1cccc(O)c1 (configuration not stated)
inactive: [1] -3.2% | [2] 14.3% | [3] 18.7% | [4] -26.4% | [5] -1.3% | [6] -0.7%

CC1(C)OC2OC(C(O)COC(=O)c3ccccc3)C(Cl)C2O1 (configuration not stated)
inactive: [1] 26.6% | [2] 8.35% | [3] -1.6% | [4] -5.5% | [5] 14.2% | [6] 39.3%

Cc1ccc(-c2oc3ccccc3c(=O)c2O)cc1
inactive: [1] 22.9% | [2] -9.9% | [3] 2.1% | [4] -5.3% | [5] 5.45% | [6] 7.65%

CCOC1=CC(=O)CCC1
inactive: [1] -0.2% | [2] -23% | [3] 24.9% | [4] -36.5% | [5] -7.1% | [6] 3%

Reference: PubChem BioAssay (NCI)
